Screening data deposited in PubChem by National Center for Advancing Translational Sciences (NCATS).
NS1 function inh: blocks influenza NS1 protein function; Potency, µM (top dose mostly 46.1 µM), for inactives: top-dose activity, positive = more growth; actives 0.4% (n = 270,000); AID 2326; calls by dose curve; also: actives are rising curves; nearly all actives have a fitted effect of over 50% in size
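S. cerevisiae expressing influenza A NS1, grown in glucose, washed, then diluted 1:100 into pH 6.0 -URA galactose medium with 23 nl compound. Growth recovery read as OD600; NS1-free strain serves as control.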
Pf growth 48h: P. falciparum growth inhibition at 48 hours (one generation) | P. falciparum luciferase growth in erythrocytes, 48 h | Potency, µM (doses to about 28.7 µM), for the others: top-dose activity change, negative = inhibition, hits mostly inhibitors | actives 5.9% (n = 310,000) | AID 504832; also: % is scaled to controls: 0 for no effect and ±100 for the full control effect
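Compounds are pin-transferred into medium, infected erythrocytes (2% hematocrit, 0.1% parasitemia final) are added, and plates sit one parasite generation at 37 C in 5% CO2. Detection reagent is then added and luminescence measured.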
Pf growth 96h: inhibits malaria parasite growth, 96 h; Potency, µM (top dose mostly 28.7 µM), inactives show at the top dose activity change, negative = inhibition, actives largely listed as inhibitors; actives 6.9% (n = 320,000); AID 504834; P. falciparum luciferase reporter growth, 96 h; also: % is scaled to controls: 0 for no effect and ±100 for the full control effect
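Parasite growth measured via integrated firefly luciferase reporter in P. falciparum. Infected erythrocytes at 2% hematocrit, 0.05% parasitemia final were treated 96 hours at 37 C under 5% CO2, and luminescence was read.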
HCV inhibitor: HCV inhibition | Huh7.5.1 HCVcc-Cre infection, luciferase reporter, 44 h | Potency, µM (highest dose often 41.8 µM), for inactives: at the top dose activity change, negative = inhibition, most hits filed as inhibitors | actives 3.4% (n = 340,000) | AID 651820; also: % is scaled to controls: 0 for no effect and ±100 for the full control effect
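Cells (1,000/well) were plated 4 h before compound, then infected with HCVcc-Cre virus (~0.5 moi). After 44 h further culture, infection was read as luciferase luminescence following a 15 min substrate incubation at room temperature.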
VACV mCherry inh: vaccinia inhibition (mCherry reporter) | Potency, µM (doses to about 36.5 µM), for the others: at the top dose activity change, negative = inhibition, hits mostly inhibitors | Vaccinia virus mCherry reporter infection, fluorescence | actives 0.63% (n = 310,000); calls by dose curve; tested in A549 cells; also: % is scaled to controls: 0 for no effect and ±100 for the full control effect; nearly all actives have a fitted effect of over 35% in size
Vaccinia Venus: inhibitors of vaccinia virus (Venus reporter); actives 0.46% (n = 330,000); Vaccinia virus Venus reporter expression, fluorescence; Potency, µM (top dose mostly 36.5 µM), without a hit: top-dose activity change, negative = inhibition, actives largely listed as inhibitors; calls by dose curve; tested in A549 cells; also: % is scaled to controls: 0 for no effect and ±100 for the full control effect; nearly all actives have a fitted effect of over 30% in size
Starred values were filed as active, the others as inactive. Rows were chosen to be rich in hits. Some 11% of all compounds tested hit in one or more screens of this group. Unless noted, calls follow the shape of the dose curve; as a rule, active = well fitted inhibition curve with a large enough effect; inconclusive = small, poorly fitted or top-dose-only effect, or another doubt; inactive = no such curve, though single readings can be large or run the other way. Potency is read from the fitted curve at half-maximal effect.

How did C=CCOC(=O)C1=C(C)OC(N)=C(C(=O)OCC)C12C(=O)N(CC(N)=O)c1ccccc12 (stereo not given) do in these assays?
NS1 function inh: -1%; Pf growth 48h: -1%; Pf growth 96h: 13µM*; HCV inhibitor: 1%

Results for COC(=O)C1=C(c2ccc(F)cc2OCc2ccccc2)C[C@@H]2CC[C@H]1N2C(=O)NCc1cc(C)oc1C(F)(F)F ?
HCV inhibitor: inconclusive; VACV mCherry inh: -6%; Vaccinia Venus: -29%

What do the screens show for `Cc1onc(-c2ccccc2Cl)c1C(=O)NCc1cccnc1`?
NS1 function inh: 0%; Pf growth 48h: 6%; HCV inhibitor: inconclusive

What do the screens show for `Cc1ccc(C=Nc2ccc(N(C)C)cc2)o1`?
NS1 function inh: 3%; Pf growth 48h: inconclusive; Pf growth 96h: 0.93µM*; HCV inhibitor: 3%; VACV mCherry inh: -11%; Vaccinia Venus: -3%

How did Cc1nc2c(cnn2-c2ccccc2Cl)c(=O)n1-c1ccc(N2CCC(C)CC2)cc1 do in these assays?
NS1 function inh: -1%; Pf growth 96h: 9%; HCV inhibitor: 13µM*

What do the screens show for `CCCN1Cc2cccc(C(=O)Nc3ccc(OC)c(OC)c3)c2C1=O`?
NS1 function inh: 0%; HCV inhibitor: -14%; VACV mCherry inh: -22%; Vaccinia Venus: 8%

Results for CN(C)CCCNC(=S)Nc1ccc(-c2ccccc2)cc1 ?
NS1 function inh: 0%; Pf growth 48h: inconclusive; Pf growth 96h: inconclusive; HCV inhibitor: 11µM*; VACV mCherry inh: inconclusive; Vaccinia Venus: inconclusive

How did CCCN1C=CC(=CC=C(C#N)C#N)C=C1 do in these assays?
NS1 function inh: 8%; Pf growth 48h: 172%; Pf growth 96h: -26%; HCV inhibitor: 7%; VACV mCherry inh: inconclusive; Vaccinia Venus: 4%

How did COc1cccc(-c2onc3ccc(C(C)=O)cc23)c1 do in these assays?
NS1 function inh: 0%; Pf growth 48h: -8%; Pf growth 96h: 12%; HCV inhibitor: inconclusive

How did Cc1noc(NS(=O)(=O)c2ccc(NC(=O)CC34CC5CC(CC(Br)(C5)C3)C4)cc2)c1C do in these assays?
NS1 function inh: -20%; Pf growth 48h: 15%; Pf growth 96h: 0%; HCV inhibitor: 0%

Results for COC(=O)[C@@]12CCCCN1[C@H](c1ccc(-c3ccc(Cl)c(Cl)c3)cc1)[C@H]1C(=O)N(C)C(=O)[C@H]12 ?
HCV inhibitor: 14%; VACV mCherry inh: inconclusive; Vaccinia Venus: inconclusive

Results for Cc1nc2nc[nH]n2c(=O)c1CC(=O)O ?
NS1 function inh: 0%; Pf growth 96h: -12%; HCV inhibitor: 8%; VACV mCherry inh: -6%; Vaccinia Venus: 0%

How did COc1ccc(CCNC(=S)N2CCN(S(=O)(=O)c3ccccc3)CC2)cc1 do in these assays?
Pf growth 48h: 10µM*; Pf growth 96h: inconclusive; HCV inhibitor: inconclusive; VACV mCherry inh: -3%; Vaccinia Venus: -22%

How did Cc1cccc(C)c1NC(=O)CCCn1nc(C)c2c(C)n(-c3ccccc3)nc2c1=O do in these assays?
NS1 function inh: 8%; Pf growth 48h: -16%; Pf growth 96h: 12µM*; HCV inhibitor: -22%

How did Cc1ccc(S(=O)(=O)N(Cc2cc3cc4c(cc3[nH]c2=O)OCCO4)CC2CCCO2)cc1 (stereo not given) do in these assays?
NS1 function inh: 1%; Pf growth 48h: 22%; Pf growth 96h: -20%; HCV inhibitor: 5%; VACV mCherry inh: -15%; Vaccinia Venus: -4%

How did CN(c1ccccc1)S(=O)(=O)c1ccc(C(=O)NCc2ccccc2CN2CCCC2)cc1 do in these assays?
Pf growth 48h: inconclusive; Pf growth 96h: inconclusive; HCV inhibitor: 10µM*; VACV mCherry inh: -16%; Vaccinia Venus: -10%

Results for Cc1ccc(-c2cc(-c3ccccc3)cc(-c3ccccc3)[n+]2-c2ccccc2)cc1 ?
Pf growth 48h: 0.37µM*; Pf growth 96h: 0.33µM*; HCV inhibitor: 6.3µM*; VACV mCherry inh: 8.9µM*; Vaccinia Venus: 10µM*

How did COC(=O)[C@@]12CCCCN1[C@H](c1ccc(-c3ccc(F)cc3)cc1)[C@@H]1C(=O)N(C)C(=O)[C@@H]12 do in these assays?
Pf growth 48h: inconclusive; Pf growth 96h: 13µM*; HCV inhibitor: -19%; VACV mCherry inh: -12%; Vaccinia Venus: -29%

What do the screens show for `Cc1ccc(CNC(=O)c2ccc(Cn3cc(-c4ccc(C)cc4)nc3-c3ccncc3)cc2)cc1`?
NS1 function inh: 10%; Pf growth 48h: inconclusive; Pf growth 96h: inconclusive; HCV inhibitor: inconclusive; VACV mCherry inh: -24%; Vaccinia Venus: inconclusive

How did O=S(=O)(c1ccccc1)N1CCN(c2ccccc2)CC1 do in these assays?
NS1 function inh: 3%; Pf growth 48h: -15%; Pf growth 96h: 250%; HCV inhibitor: 8%; VACV mCherry inh: -4%; Vaccinia Venus: -14%

Results for O=C1C=C(Nc2ccccc2)CC(c2ccccc2)C1 (stereo not given) ?
Pf growth 48h: -14%; Pf growth 96h: 1.9µM*; HCV inhibitor: 6%; VACV mCherry inh: inactive; Vaccinia Venus: -29%

What do the screens show for `CCCN(CCC)S(=O)(=O)c1ccc(C(=O)Nc2cc3oc4ccccc4c3cc2OC)cc1`?
NS1 function inh: 3%; Pf growth 48h: 10µM*; Pf growth 96h: -1%; HCV inhibitor: -9%; VACV mCherry inh: -17%; Vaccinia Venus: -7%

How did Cc1ccc(NC(=O)CN(C)C(=O)c2cc(-c3ccco3)nc3ccccc23)cc1 do in these assays?
Pf growth 48h: 10µM*; Pf growth 96h: inconclusive; HCV inhibitor: inconclusive; VACV mCherry inh: -14%; Vaccinia Venus: -16%

How did COc1ccc(OC)c(NC(=O)c2cc3oc4ccccc4c3cc2O)c1 do in these assays?
NS1 function inh: 5%; Pf growth 48h: 4.1µM*; Pf growth 96h: inconclusive; HCV inhibitor: -12%; VACV mCherry inh: -3%; Vaccinia Venus: -28%

Results for CC1(C)N=C(N)NC(Nc2cccc(Br)c2)=N1 ?
NS1 function inh: -5%; Pf growth 96h: 1.2µM*; HCV inhibitor: 33%; VACV mCherry inh: -2%; Vaccinia Venus: -11%

What do the screens show for `CCc1ccccc1NC(=O)CN1CCN(C(=O)CNC(=O)Cc2cccc3ccccc23)CC1`?
Pf growth 48h: inconclusive; Pf growth 96h: inconclusive; HCV inhibitor: 11µM*

What do the screens show for `O=S(=O)(c1ccccc1)N1CCN(c2ccnc3cc(Cl)ccc23)CC1`?
NS1 function inh: -7%; Pf growth 48h: inconclusive; Pf growth 96h: 30%; HCV inhibitor: inconclusive; VACV mCherry inh: inconclusive; Vaccinia Venus: inconclusive
